The assay concerns the target furin, P09958. As to the kind of experiment: furin cleavage Z-score vs untreated control; higher = more cleavage, active = 3.5 or more, inactive = 1 or less, 8 variable residues between constant flanks. The procedure, abridged:
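Abundance of DNA freed from bead-bound 8-mer peptide–cDNA fusions by purified furin was measured as sequencing read counts after PCR adapter tagging. Cutting ran 7.5, 15 or 30 min in 0.01 ml of 50 mM HEPES pH 7.5 with CaCl2 and NaCl at 1:10 enzyme:substrate. The cleavage Z-score expresses these log counts against furin-free reactions after lowess adjustment and median absolute deviation scaling.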

This is one part of the list. No count for the full screen is at hand.

Sequence of furin, P09958 (P09958 whole entry, the tested form may be a part): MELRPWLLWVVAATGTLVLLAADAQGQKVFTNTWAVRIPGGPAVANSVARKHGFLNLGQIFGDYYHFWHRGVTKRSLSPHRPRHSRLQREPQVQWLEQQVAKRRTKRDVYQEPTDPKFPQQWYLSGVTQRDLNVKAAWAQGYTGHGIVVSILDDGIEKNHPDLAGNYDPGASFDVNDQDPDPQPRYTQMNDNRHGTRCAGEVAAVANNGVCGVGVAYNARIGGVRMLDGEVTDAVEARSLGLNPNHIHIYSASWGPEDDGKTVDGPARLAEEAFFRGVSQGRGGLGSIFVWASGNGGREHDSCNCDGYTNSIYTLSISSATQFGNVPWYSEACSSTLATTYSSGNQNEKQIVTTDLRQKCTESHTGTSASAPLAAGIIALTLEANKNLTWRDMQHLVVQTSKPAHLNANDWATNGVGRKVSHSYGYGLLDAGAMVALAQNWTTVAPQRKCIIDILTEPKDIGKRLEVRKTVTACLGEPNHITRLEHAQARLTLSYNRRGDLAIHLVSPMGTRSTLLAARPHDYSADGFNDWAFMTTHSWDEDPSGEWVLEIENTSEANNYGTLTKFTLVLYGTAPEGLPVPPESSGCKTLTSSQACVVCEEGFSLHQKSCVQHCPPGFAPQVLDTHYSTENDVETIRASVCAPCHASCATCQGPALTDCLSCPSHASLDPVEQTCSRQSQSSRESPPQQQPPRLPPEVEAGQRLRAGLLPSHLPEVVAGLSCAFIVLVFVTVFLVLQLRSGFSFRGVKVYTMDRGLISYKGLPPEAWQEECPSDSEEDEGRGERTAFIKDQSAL

B1: HC1802 (peptide)
chain: CAQEMEECSQAGNASASA
As for B1, the “furin cleavage Z-score” value was -0.772 (inactive) (7.5 min), 0.513 (inactive) (15 min) and -1.67 (inactive) (30 min).

B2: HC2076 (peptide)
chain: CAVVCCSMGYAGNASASA
With B2, the “furin cleavage Z-score” value runs as follows: (7.5 min) -1.88 (inactive); (15 min) -0.775 (inactive); (30 min) -0.0504 (inactive).

B3: HC2032 (peptide)
chain: CAVVECSMSYAGNASASA
B3: the “furin cleavage Z-score” value (7.5 min) is -0.21 (inactive), the “furin cleavage Z-score” value (15 min) is -0.185 (inactive) and the “furin cleavage Z-score” value (30 min) was 0.282 (inactive).

B4: HC869 (peptide)
chain: CAYYRGLDVSAGNASASA
B4: the “furin cleavage Z-score” value reads like this: (7.5 min) 0.136 (inactive); (15 min) -0.206 (inactive); (30 min) -0.42 (inactive).

B5: HC617 (peptide)
chain: CAVRVQGLLRAGNASASA
For B5, the “furin cleavage Z-score” value was -0.956 (inactive) (7.5 min), -0.879 (inactive) (15 min) and -0.866 (inactive) (30 min).

B6: FS-1584 (peptide)
chain: CAALSRGKREAGNASASA
Turning to B6, the “furin cleavage Z-score” value (7.5 min) was 11.2 (active), the “furin cleavage Z-score” value (15 min) is 11.6 (active) and the “furin cleavage Z-score” value (30 min) was 8.56 (active).

B7: FS-514 (peptide)
chain: CAVRFRGKREAGNASASA
In the case of B7, the “furin cleavage Z-score” value is 11.2 (active) (7.5 min), 9.46 (active) (15 min) and 7.95 (active) (30 min).

B8: HC1330 (peptide)
chain: CATLSTALAEAGNASASA
As to B8, the “furin cleavage Z-score” value reads like this: (7.5 min) -0.432 (inactive); (15 min) -1.49 (inactive); (30 min) -1.25 (inactive).

B9: FS-1748 (peptide)
chain: CARLSRGTRPAGNASASA
As for B9, the “furin cleavage Z-score” value reads like this: (7.5 min) 1.1; (15 min) 0.607 (inactive); (30 min) 1.39.

B10: FS-2430 (peptide)
chain: CARLFRGLDSAGNASASA
For B10, the “furin cleavage Z-score” value reads like this: (7.5 min) -0.523 (inactive); (15 min) -0.794 (inactive); (30 min) 0.531 (inactive).

B11: HC1748 (peptide)
chain: CAMEECSQWLAGNASASA
In the case of B11, the “furin cleavage Z-score” value is, setting by setting: (7.5 min) 1.29; (15 min) 1.35; (30 min) -0.383 (inactive).

B12: HC1278 (peptide)
chain: CAQEMGGNITAGNASASA
For the sequence B12, the “furin cleavage Z-score” value is, setting by setting: (7.5 min) 0.989 (inactive); (15 min) 0.052 (inactive); (30 min) 0.798 (inactive).

B13: HC398 (peptide)
chain: CAANGSGPDQAGNASASA
B13: the “furin cleavage Z-score” value reads like this: (7.5 min) -0.135 (inactive); (15 min) -1.15 (inactive); (30 min) 0.257 (inactive).

B14: HC1992 (peptide)
chain: CAEVCCSMSYAGNASASA
Consider B14, for which the “furin cleavage Z-score” value by setting is: (7.5 min) 0.759 (inactive); (15 min) 0.26 (inactive); (30 min) 0.528 (inactive).

B15: FS-2079 (peptide)
chain: CARRRRLVWTAGNASASA
For the sequence B15, the “furin cleavage Z-score” value reads like this: (7.5 min) -0.712 (inactive); (15 min) 0.718 (inactive); (30 min) 2.58.

B16: HC1079 (peptide)
chain: CAAAIGSVGLAGNASASA
With B16, the “furin cleavage Z-score” value runs as follows: (7.5 min) -0.425 (inactive); (15 min) -0.896 (inactive); (30 min) -0.452 (inactive).

B17: FS-1789 (peptide)
chain: CARRRRSVQLAGNASASA
B17: the “furin cleavage Z-score” value was 1.43 (7.5 min), 0.51 (inactive) (15 min) and 2.7 (30 min).

B18: FS-2232 (peptide)
chain: CARRRRDVVTAGNASASA
As to B18, the “furin cleavage Z-score” value (7.5 min) is 11.1 (active), the “furin cleavage Z-score” value (15 min) was 11.8 (active) and the “furin cleavage Z-score” value (30 min) is 8.98 (active).

B19: FS-2403 (peptide)
chain: CARRRRCVGLAGNASASA
B19: the “furin cleavage Z-score” value reads like this: (7.5 min) 2.54; (15 min) 1.19; (30 min) 5.18 (active).

B20: FS-2831 (peptide)
chain: CARTMRSSAGAGNASASA
With B20, the “furin cleavage Z-score” value is, setting by setting: (7.5 min) 0.517 (inactive); (15 min) -0.365 (inactive); (30 min) 0.495 (inactive).

B21: FS-2595 (peptide)
chain: CARRRRAVGLAGNASASA
For the sequence B21, the “furin cleavage Z-score” value by setting is: (7.5 min) 3.99 (active); (15 min) 4.72 (active); (30 min) 5.23 (active).

B22: FS-1936 (peptide)
chain: CARTMRSVGLAGNASASA
As to B22, the “furin cleavage Z-score” value was 5.41 (active) (7.5 min), 6.11 (active) (15 min) and 5.7 (active) (30 min).

B23: HC2103 (peptide)
chain: CAADVVCCSMAGNASASA
For B23, the “furin cleavage Z-score” value was 1.06 (7.5 min), 0.666 (inactive) (15 min) and 0.566 (inactive) (30 min).

B24: HC602 (peptide)
chain: CATLVFDITKAGNASASA
Take B24: the “furin cleavage Z-score” value is 1.27 (7.5 min), 0.292 (inactive) (15 min) and -0.917 (inactive) (30 min).

B25: HC652 (peptide)
chain: CALITWGADTAGNASASA
As to B25, the “furin cleavage Z-score” value was 0.62 (inactive) (7.5 min), 1.26 (15 min) and -1.35 (inactive) (30 min).

B26: HC1263 (peptide)
chain: CAQLSAPSLKAGNASASA
For B26, the “furin cleavage Z-score” value runs as follows: (7.5 min) 1.12; (15 min) 0.729 (inactive); (30 min) -0.193 (inactive).

B27: FS-3100 (peptide)
chain: CARSVRPVEFAGNASASA
As to B27, the “furin cleavage Z-score” value is, setting by setting: (7.5 min) -0.873 (inactive); (15 min) -2.07 (inactive); (30 min) -1.68 (inactive).

B28: FS-2202 (peptide)
chain: CAVYRRSLGKAGNASASA
Turning to B28, the “furin cleavage Z-score” value reads like this: (7.5 min) -0.0765 (inactive); (15 min) -0.584 (inactive); (30 min) -0.11 (inactive).

B29: FS-1713 (peptide)
chain: CARGRRSLGSAGNASASA
For the sequence B29, the “furin cleavage Z-score” value reads like this: (7.5 min) 7.83 (active); (15 min) 9.89 (active); (30 min) 8.32 (active).

B30: FS-1952 (peptide)
chain: CARGRRSLEFAGNASASA
As to B30, the “furin cleavage Z-score” value runs as follows: (7.5 min) 4.88 (active); (15 min) 7.64 (active); (30 min) 7.06 (active).

B31: HC1723 (peptide)
chain: CAMEECSAHLAGNASASA
For B31, the “furin cleavage Z-score” value is 1.16 (7.5 min), 1.94 (15 min) and 0.224 (inactive) (30 min).

B32: HC1269 (peptide)
chain: CAANHDSPDAAGNASASA
For the sequence B32, the “furin cleavage Z-score” value was -0.381 (inactive) (7.5 min), 0.0398 (inactive) (15 min) and -1.93 (inactive) (30 min).

B33: HC147 (peptide)
chain: CAEVVTWTWVAGNASASA
In the case of B33, the “furin cleavage Z-score” value was 0.828 (inactive) (7.5 min), 0.782 (inactive) (15 min) and -0.799 (inactive) (30 min).

B34: FS-678 (peptide)
chain: CAKQRRLPRSAGNASASA
Take B34: the “furin cleavage Z-score” value is, setting by setting: (7.5 min) 5.31 (active); (15 min) 3.74 (active); (30 min) 3.02.

B35: FS-1305 (peptide)
chain: CAAPQRLPRSAGNASASA
On to B35, for which the “furin cleavage Z-score” value is 5.56 (active) (7.5 min), 4.41 (active) (15 min) and 3.78 (active) (30 min).

B36: FS-1546 (peptide)
chain: CANLGRLYRSAGNASASA
Consider B36, for which the “furin cleavage Z-score” value is, setting by setting: (7.5 min) 1.72; (15 min) 0.0213 (inactive); (30 min) 0.362 (inactive).

B37: FS-394 (peptide)
chain: CAAEGWWARSAGNASASA
Consider B37, for which the “furin cleavage Z-score” value was 0.0718 (inactive) (7.5 min), 0.063 (inactive) (15 min) and -0.127 (inactive) (30 min).

B38: FS-1321 (peptide)
chain: CAESRRLPRSAGNASASA
Take B38: the “furin cleavage Z-score” value (7.5 min) was 4.7 (active), the “furin cleavage Z-score” value (15 min) is 3.1 and the “furin cleavage Z-score” value (30 min) was 2.83.

B39: FS-974 (peptide)
chain: CAAPARWPRSAGNASASA
Turning to B39, the “furin cleavage Z-score” value is 8.41 (active) (7.5 min), 5.86 (active) (15 min) and 6.73 (active) (30 min).

B40: FS-994 (peptide)
chain: CAESSRLLRSAGNASASA
Regarding B40, the “furin cleavage Z-score” value reads like this: (7.5 min) -0.56 (inactive); (15 min) -0.471 (inactive); (30 min) -0.146 (inactive).

B41: HC272 (peptide)
chain: CATPGCVPCVAGNASASA
Turning to B41, the “furin cleavage Z-score” value by setting is: (7.5 min) -0.91 (inactive); (15 min) 0.456 (inactive); (30 min) 0.199 (inactive).

B42: FS-666 (peptide)
chain: CAILNRPKRYAGNASASA
Turning to B42, the “furin cleavage Z-score” value (7.5 min) was 4.17 (active), the “furin cleavage Z-score” value (15 min) is 4.91 (active) and the “furin cleavage Z-score” value (30 min) is 4.53 (active).

B43: FS-792 (peptide)
chain: CAHHQRPKRYAGNASASA
Consider B43, for which the “furin cleavage Z-score” value by setting is: (7.5 min) 8.28 (active); (15 min) 9.17 (active); (30 min) 7.59 (active).
